Source: PubChem (several laboratories)
Shown are actives, neighbours in structure and some others; about 3.7% of the full set was active somewhere.
Mtb betalactam: beta-lactam sensitization of Mtb H37Rv; actives 0.27% (n = 330,000); M. tuberculosis H37Rv growth with meropenem, percent inhibition; inhibition, % at 25 µM; call rule not given here;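 note: growth measured after seven days incubation then overnight dye step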
Rv3671c protease: inhibits the M. tuberculosis serine protease Rv3671c; P9WHR9; inhibition, % at 5.96 µM; actives 0.048% (n = 320,000); AID 2606; in the data active = inhibition above about 38%;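 note: extracellular domain of Rv3671c used as enzyme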
Target sequence (P9WHR9 whole entry, looked up, the tested form may be a part): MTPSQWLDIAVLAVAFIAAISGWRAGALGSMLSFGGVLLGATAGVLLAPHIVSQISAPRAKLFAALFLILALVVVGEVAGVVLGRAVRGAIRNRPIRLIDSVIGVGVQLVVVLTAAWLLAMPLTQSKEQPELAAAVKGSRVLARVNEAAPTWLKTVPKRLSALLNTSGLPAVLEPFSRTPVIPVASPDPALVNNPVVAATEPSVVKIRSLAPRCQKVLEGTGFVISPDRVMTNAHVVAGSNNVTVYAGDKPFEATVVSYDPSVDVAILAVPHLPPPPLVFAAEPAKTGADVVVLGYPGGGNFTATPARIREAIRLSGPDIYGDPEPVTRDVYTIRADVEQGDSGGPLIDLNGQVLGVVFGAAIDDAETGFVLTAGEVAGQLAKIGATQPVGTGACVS
UGM FP inh: inhibitors of M. tuberculosis UDP-galactopyranose mutase. purified UGM, fluorescence polarization probe displacement. actives 0.06% (n = 320,000). inhibition, % at 10 µM. P9WIQ1; in the data active = inhibition above about 10%, passing the limit was not always enough; inconclusive = no clear call, values can overlap the other calls
Mtb FBA inh: inhibits M. tuberculosis FBA enzyme | P9WQA3 | purified M. tuberculosis FBA, fluorescence read-out | inhibition, % at 1 µM | actives 2.3% (n = 360,000); in the data active = inhibition above about 27%
FadD28 binding: inhibitors of Mycobacterium tuberculosis FadD28 bisubstrate binding; FadD28 bisubstrate probe binding, fluorescence polarization; inhibition, % at 12.5 µM; actives 0.22% (n = 360,000); in the data active = inhibition above about 8.5%, passing the limit was not always enough; inconclusive = no clear call, values can overlap the other calls
GDH-TPI inh: inhibits GDH-TPI coupling enzymes, artifact for Mtb FBA screen; GDH-TPI coupled enzyme counterscreen, NADH absorbance; inhibition, % at 4.8 µM; actives 1.2% (n = 360,000); AID 588335; in the data active = inhibition above about 30%
Hits are given with their value; i = inactive; ? = inconclusive; nt = no result given; + = active, no number.

SMILES	Mtb betalactam	Rv3671c protease	UGM FP inh	Mtb FBA inh	FadD28 binding	GDH-TPI inh
Cc1ccc(S(=O)(=O)Nc2ccc(Nc3nccn4c(-c5ccc6ccccc6c5)cnc34)cc2)cc1	nt	nt	nt	i	i	31.9
O=c1cc(-c2ccccc2)oc2cc(O)ccc12	nt	nt	nt	i	i	i
CCn1nc([N+](=O)[O-])c(C(C#N)c2nc3cc(C(F)(F)F)ccc3s2)c(Cl)c1=O (configuration not stated)	i	i	i	i	45.4	i
COc1ccc(-c2cc(=NC(CC(C)C)C(=O)O)c3cc(C)ccc3o2)cc1 (configuration not stated)	i	i	nt	+	i	i
Cc1ccccc1N1CCN(Cc2c(C#N)c3ccccc3n2C)CC1	?	i	i	i	i	i
C=CCOc1c(/C=N\NC(N)=O)cccc1OC	i	i	i	i	i	i
Cc1ccc(N/N=C/c2c(C)c(C#N)c(=O)n(C)c2O)cc1C	nt	nt	nt	i	i	32
CCOC(=O)C1CCCN(c2oc(-c3ccc(OC)cc3)nc2C#N)C1 (configuration not stated)	i	i	i	132	i	i
COc1ccc2[nH]c3c(=O)n(CCCN4CCOCC4)cnc3c2c1	i	i	i	157	i	i
CN(C)CCNc1nc(Oc2ccccc2)c2sccc2n1	nt	nt	nt	i	i	i
c1ccc2c(Nc3nnc(-c4ccncc4)s3)cccc2c1	i	i	i	i	i	37.5
Nc1ccc2nc(-c3cccs3)[nH]c2c1	i	i	i	+	i	i
CC(C)C(OC(=O)/C=C/c1ccc2c(c1)OCO2)C(=O)NC(N)=O (configuration not stated)	i	i	i	i	i	41.5
CC(C)COc1ccc(CSCCNC(=S)Nc2ccccc2)cc1	i	i	i	74	i	i
CCOc1ccc(CCN2C(=S)N([C@@H](CC(C)C)CN3CCCC3CN3C(=S)NC[C@@H]3Cc3ccc(O)cc3)C[C@@H]2Cc2ccccc2)cc1 (some centres not stated)	nt	nt	nt	i	i	38
CC(C)C1S/C(=N/N=C/c2ccco2)NC1=O (configuration not stated)	i	i	i	i	i	57
CCCCc1cc(=O)oc2c(CN3CCCC3)c(O)ccc12	i	i	i	+	i	i
COc1ccccc1C=NNc1nc(C)cc(=O)[nH]1	nt	nt	nt	i	i	37
N#Cc1nc(-c2ccco2)oc1N1CCN(Cc2ccccc2)CC1	i	i	i	i	i	i
CC(C)(C)OC(=O)N1CCc2onc(-c3ccc(N)cc3)c2C1=O	nt	nt	nt	i	i	i
Nc1ccc2nc(-c3ccc(N)c(Cl)c3)[nH]c2c1	i	i	i	119.2	i	32.4
Cc1ccc(-c2nc(C#N)c(N3CCC(C(N)=O)CC3)o2)cc1	i	i	i	179	i	i
CCOC(=O)COc1ccccc1/C=N\NC(=O)c1cc2c(ccc3ccccc32)o1	i	nt	i	i	i	31
Cc1cc(N2CCN(C(=O)c3cccs3)CC2)c(F)cc1[N+](=O)[O-]	i	i	i	i	i	37.8
COc1ccccc1NC(=O)Cc1nc(=O)[nH]c(=O)[nH]1	nt	nt	nt	i	i	i
SMILES	Mtb betalactam	Rv3671c protease	UGM FP inh	Mtb FBA inh	FadD28 binding	GDH-TPI inh
Cc1ccc(S(=O)(=O)CC(=O)c2ccccc2)cc1	i	i	i	i	i	i
Nc1ccc(-c2nc3ncccc3o2)c(O)c1	i	i	i	+	i	59
COc1ccc(/C=N/NC2=NS(=O)(=O)c3ccccc32)cc1	i	i	i	i	i	44
O=C(NCc1cccs1)c1ccc2sc(C3=C[C@@H](O)[C@@H](O)[C@@H](CO)O3)nc2c1	nt	nt	nt	i	i	i
CCCCc1c(C)nc2cc(-c3ccco3)[nH]n2c1=O	i	i	i	i	i	i
Cc1ccccc1C(=O)Nc1cccc(C(=O)N/N=C/c2ccccn2)c1	i	i	i	i	i	i
Cc1ccccc1-c1nnc(NC(=O)c2ccc(N3C(=O)CCC3=O)cc2)s1	i	i	i	i	i	33
COc1cccc(C=Nc2cccc3c(=O)[nH][nH]c(=O)c23)c1O	i	i	i	i	i	i
Oc1ccc(C[C@@H](CN2CCC[C@@H]2CN2C(=S)NC[C@@H]2Cc2ccccc2)N2C[C@H](Cc3ccccc3)N(CCc3ccccc3)C2=S)cc1	nt	nt	nt	i	i	nt
CN(C)c1ccc(/C=N/NC(=O)C(=O)/C=C2\NC3(CCCC3)Cc3ccccc32)cc1	i	i	i	i	i	31
COc1ccc(/C=N/N=C2/NC(=O)CC(C(=O)O)S2)cc1 (configuration not stated)	i	i	i	i	i	55
C[C@@H]1CCCCO[C@H](CN(C)C(=O)c2ccccc2)[C@@H](C)CN([C@H](C)CO)C(=O)c2cc(NC(=O)c3ccncc3)ccc2O1	nt	nt	nt	i	i	i
COC(=O)c1cc(C(=O)Nc2nc3ccccc3[nH]2)cc([N+](=O)[O-])c1	i	i	i	i	i	i
COCCN1C=C(C(=O)OC)C(c2ccccc2Cl)C(C(=O)OC)=C1	i	i	i	+	i	i
